# ± gives the standard deviation.
# Test system: MILI (PIWIL2) piRISC loaded with L1MC piRNA (26 nt)
# Test: pre-steady-state target cleavage rate (min^-1); guide: L1MC piRNA 5'p-UAACUAAAUACUAUGCAAGCUGUAGG; MIWI and MILI are mouse PIWI proteins and EfPiwi is from a freshwater sponge; tags in brackets are library labels; higher = faster piRNA-guided slicing of the target
# Summary of the method: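 The method was Cleave-'n-Seq, in which uncleaved targets from a transcribed, DNA-blocked target RNA library were sequenced after exposure to active affinity-purified piRISC carrying one synthetic guide, with or without GTSF1 partner protein. Reactions contained 0.1 nM library, 1 nM piRISC and, where present, 500 nM GTSF1 in HEPES–potassium acetate buffer at 33 °C for 0–8 or 0–960 min. Reads were normalised to depth and to weakly complementary targets, three trials were pooled, and k3 was capped at 0.0001 min^-1. The pre-steady-state cleavage rate came from a burst-and-steady-state fit.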
# [1] = auxiliary factor: 500 nM mouse GTSF1
# [2] = auxiliary factor: none (no GTSF1)
Sequence,pre-steady-state target cleavage rate [1],pre-steady-state target cleavage rate [2]
UCCUGGAACAGGAAGCAUAGUAUUUUCAAA,0.00836 ± 0.0043,
UCCUGCUACAGCUUGCAUACUAUUUUCAAA,0.0295 ± 0.01,
UCCUGGAUGUCGAACGUAUCUAUUUCAGUUA,< 0.0001,
UCCUGGAUGUCGAACCAUAGUAUUAGUUA,,< 0.0001
UCCUGGAUGUCGUUGCAUAGUAUUUCGUUA,0.0162 ± 0.0076,
UCCUGGAUGUCGAACGUAAGUAUUAUAGUUA,,< 0.0001
UCCUGGUUGUGCUUGCAUAGUAUUUUCAAA,0.00513 ± 0.005,
UCCUGGAUGAGCUUGCAUUCUAUUUAGUUA,0.0348 ± 0.0092,
UCCUGGAUGUCGAUGCAUAGUAUUUAGUGUA,0.149 ± 0.045,
UCCUGGAUGUCGAUGGAUUGUAUUUAGUUA,,< 0.0001
UCCUGGUACAGCUUGCAUUCUAUUUAGUUA,0.0335 ± 0.018,
UCCUGGUACACCUUGCAUAGUAUUUACAAA,0.046 ± 0.018,
UCCUGGAUCAGCUUCCAUAGUUUUUAGUUA,0.0089 ± 0.0041,
UCCUGGUACAGCUAGCAUAGUAUUUACAAA,0.0365 ± 0.012,
UCCUGGAUGUCCUUGGAUAGUAUUUAGAUA,0.129 ± 0.035,
UCCUGGAUCAGCUACCAUAGUAUUUAGUAA,0.127 ± 0.012,
UCCUGGAACAGCAAGCAUAGUAUUUAGUAA,0.271 ± 0.025,
UCCUGGAUGUCGAACGUAUGUAUAAAGUUA,,< 0.0001
UCCUGGAUGUCGAAGCAUAGUAUUCUAGUUA,0.0193 ± 0.0065,
UCCUGGAUGUCCUUGCAUAGUAUUUACUAA,0.0464 ± 0.011,
UCCUCCUACAGCUUGCAAUCUAUUUACAAA,0.0157 ± 0.0069,
UCCUGGAUGAGCUUGCAUAGUAAUUAGAAA,0.00737 ± 0.0053,
UCCUGGAUGUCCUUGCAAAGAAUUUAGUUA,,0.00283 ± 0.0026
UCCUGGAUGUCCUUGGCAUAGUAUUUAGUUA,0.566 ± 0.19,
UCCUGGAUCUCGUUGCAUAGUAUUUACAAA,0.0638 ± 0.014,

Sequence,pre-steady-state target cleavage rate [1],pre-steady-state target cleavage rate [2]
UCCUGGAUGAGCUUGGAUAGUAUUUUGUUA,0.141 ± 0.029,
UCCUGCUACAGCUUGCAUAGUAUUUAUUA,0.0696 ± 0.017,
UCCUGGAUGUCGAUGCAUUGUAUUUAGUUA,0.0091 ± 0.0037,
UCCUGGAUGUGCAAGCAUAGUAUUUAGUAA,0.0583 ± 0.013,
UCCUGGAUCAGCUUGCAUAGAAUUUUGUUA,0.038 ± 0.012,
UCCUGGAUGUGCUUGCAUAGUAUAUAGUAA,0.0253 ± 0.0079,
UCCUGGAUGUCGAAGCAUAGUAUUUAGUA,0.0246 ± 0.008,
UCCUGGAUCAGCUUGCUUAGUAUUUUCAAA,0.0126 ± 0.0057,
UCCUGGAUGUCGAACGUUAGUAUUAACUUA,,< 0.0001
UCCUCCUACAGCUUGCAUAGAUUUUUCAAA,0.0441 ± 0.013,
UCCUCCUACAGCUUGCAUUCUAUUUACAAA,0.0257 ± 0.0099,
UCCUGGAUGUCGAUGCAUAGUAUAAUGUUA,0.031 ± 0.012,
UCCUGGUACAGCUUGCAUACAAUUUAGUUA,,0.00451 ± 0.0027
UCCUGGAUCAGCUUGCAUAGUAAAUAGUAA,0.196 ± 0.033,
UCCUGGAUCAGCUUGCAUAGUAUUUCAGUUA,0.162 ± 0.028,
UCCUGGUUGUGCUUGCAUAGUAUUUACAAA,0.00786 ± 0.0048,
UCCUGGAACUGCUUGCAUAGAAUUUAGUUA,0.0556 ± 0.013,
UCCUGGAUCACCUUGCAUAGAAUUUAGUUA,0.017 ± 0.0097,
UCCUGCUACAGGUUGCAUAGUAUUUACUUA,0.0231 ± 0.011,
UCCUGGAUGACGUUGCAUAGUAUUUAGUAA,0.136 ± 0.022,
UCCUGGAUGUCGAACGUUGAGUAUUUAGUUA,< 0.0001,
UCCUGGAUGUCGAACCAUAGAAUUUUGUUA,0.251 ± 0.13,
UCCUGGAUCAGCUUGCAUAGCUAUUUAGUUA,0.00402 ± 0.004,
UCCUGGAACAGGUUGCAUAGUAUUUAGAUA,0.136 ± 0.025,
UCCUGGAUGUCGAAGCAUAGUAUUUAGAUUA,0.00757 ± 0.0041,

Sequence,pre-steady-state target cleavage rate [1],pre-steady-state target cleavage rate [2]
UCCUGGAUGAGCUUGCAAAGUAUUUACAAA,0.00757 ± 0.0048,
UCCUGGAUCAGCUACGAUAGUAUUUAGUUA,0.0475 ± 0.0093,
UCCUGGAUGAGCUUGCAUAGUAUUUGUUA,0.118 ± 0.028,
UCCUGGAUGUCGAUGCUUAGUAUUUUGUUA,0.0154 ± 0.0056,
UCCUGGAUGUCGUUGCAUAGCAUUUAGUUA,0.0206 ± 0.007,
UCCUGGAUCAGCUUGCAUAGAUUUUAGAAA,0.00651 ± 0.0043,
UCCUCCUACAGCUUGCAUAGAUAUUAGUUA,0.0125 ± 0.0045,
UCCUGGAUGUCCUUGCAUAGUAAAAAGUUA,0.0137 ± 0.0059,
UCCUGGUACAGCUUGCAUACUAUUUUGUUA,0.0288 ± 0.011,
UCCUGCUACAGCUUGCAUUCUAUUUACAAA,0.0141 ± 0.0062,
UCCUGGAACAGCUUGCAUACUAUUUACUUA,0.0611 ± 0.015,
UCCUCCUACAGCUUGCAUAGCUAUUUAGUUA,0.0126 ± 0.0058,
UCCUGCUACUCCUUGCAUAGUAUUUUCAAA,0.0369 ± 0.013,
UCCUCCUACAGCAAGCAUAGUAUUUUCAAA,0.111 ± 0.025,
UCCUGGAACUGCUUGCAUAGUAUUUUCAAA,0.0118 ± 0.0046,
UCCUGGAUGUGCUUGCAUAGUUUAUAGUUA,0.00502 ± 0.0041,
UCCUGGAUGUCCUUGCAUAGUAUUUACAAA,0.0869 ± 0.025,
UCCUGCUACAGCUUGCAAUGUAUUUUCAAA,0.00975 ± 0.0041,
UCCUGGAUGUGCUUGCAUAGUAUUUUGAUA,0.0122 ± 0.0054,
UCCUGGAUGUCCUUGGAUAGUAUUUACUUA,0.014 ± 0.005,
UCCUGGAUGUCGAACGUUAGUAUUUACAAA,,< 0.0001
UCCUGGAACACGUUGCAUAGUAUUUUCAAA,0.0973 ± 0.026,
UCCUGGAACAGCUUGCAUAGUUAAUAGUAA,0.0133 ± 0.0056,
UCCUGGAUGUCGAACGUUAGUAUUUAGUUA,< 0.0001,
